Screens: PubChem, National Center for Advancing Translational Sciences (NCATS)
VDR inhibitor = Inhibitors of the vitamin D receptor (VDR): qHTS; Vitamin D3 receptor (Homo sapiens), P11473; VDR-SRC2-3 peptide fluorescence polarization, 2 h; Potency, µM, inactives show max response, negative = inhibition, hits mostly inhibitors; 0.93% of 400,000 active; note: % is set by controls: 0 for no effect and ±100 for the full control effect
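After 23 nl compound addition and a short centrifugation, plates sat for 2 hours at ambient temperature; polarization of fluorescence then indicated loss of VDR binding to peptide SRC2-3.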
G9a block = qHTS Assay for Inhibitors of Histone Lysine Methyltransferase G9a; 8.8% of 350,000 active; AID 504332, 2011; Potency, µM (titrated, usually from 102 µM), inactives show at the top dose activity, negative = inhibition, most hits filed as inhibitors; G9a H3K9 monomethylation, AlphaScreen, 2 h; note: % is set by controls: 0 for no effect and ±100 for the full control effect; nearly all actives have a fitted effect of over 75% in size
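Signal arises when biotinylated H3K9 peptide, once monomethylated, bridges streptavidin donor and antibody-captured acceptor beads. Enzyme at 20 nM was preincubated 15 min with test compounds; peptide 500 nM and SAM 20 uM then reacted for 2 h.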
GRP78 ERSR act = qHTS for Inducers of the Endoplasmic Reticulum Stress Response (ERSR) in Human Glioma: qHTS; U87-MG GRP78 promoter luciferase reporter, 16 h; Potency, µM, without a hit: top-dose activation, hits mostly activators; 0.02% of 420,000 active; AID 602332, 2012; note: series mostly up to about 76 µM; % of control where 0% means no effect; nearly all actives have a fitted effect of over 35% in size
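ERSR induction read as luciferase luminescence (Bright-Glo, 10 min at room temperature) in stably transfected human U87-MG glioma cells exposed to compounds for 16 h, using GRP78 as sensor.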
Sfp inh = qHTS Assay for Inhibitors of Bacillus subtilis Sfp phosphopantetheinyl transferase (PPTase). 4'-phosphopantetheinyl transferase ffp (Bacillus subtilis), Q9F4F7. Biochemical Sfp PPTase activity, qHTS. Potency, µM, without a hit: largest response in the series, negative = inhibition, most hits filed as inhibitors. 3.5% of 310,000 active. AID 1490, 2009;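 note: the enzyme is Sfp with the accession as filed and its product quenches rhodamine fluorescence; 0% = enzyme reaction without inhibitor and -100% = no enzyme wells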
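Reaction rates are the 30-min fluorescence difference (ex 525, em 598 nm) in wells containing 15 nM Sfp, 5 uM rhodamine-CoA and 12.5 uM BHQ-2-YbbR at pH 7.6 with 10 mM MgCl2.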
12-LOX inh = Primary qHTS assay for inhibitors of human arachidonate 12S-lipoxygenase (ALOX12): Round 2 | Polyunsaturated fatty acid lipoxygenase ALOX12 (Homo sapiens), P18054 | Potency, µM (highest dose often 108 µM), for the others: at the top dose activity change, negative = inhibition, most hits filed as inhibitors | purified 12hLO, xylenol orange hydroperoxide absorbance | 1.1% of 580,000 active; note: % is set by controls: 0 for no effect and ±100 for the full control effect
Target sequence (P18054 whole entry, looked up): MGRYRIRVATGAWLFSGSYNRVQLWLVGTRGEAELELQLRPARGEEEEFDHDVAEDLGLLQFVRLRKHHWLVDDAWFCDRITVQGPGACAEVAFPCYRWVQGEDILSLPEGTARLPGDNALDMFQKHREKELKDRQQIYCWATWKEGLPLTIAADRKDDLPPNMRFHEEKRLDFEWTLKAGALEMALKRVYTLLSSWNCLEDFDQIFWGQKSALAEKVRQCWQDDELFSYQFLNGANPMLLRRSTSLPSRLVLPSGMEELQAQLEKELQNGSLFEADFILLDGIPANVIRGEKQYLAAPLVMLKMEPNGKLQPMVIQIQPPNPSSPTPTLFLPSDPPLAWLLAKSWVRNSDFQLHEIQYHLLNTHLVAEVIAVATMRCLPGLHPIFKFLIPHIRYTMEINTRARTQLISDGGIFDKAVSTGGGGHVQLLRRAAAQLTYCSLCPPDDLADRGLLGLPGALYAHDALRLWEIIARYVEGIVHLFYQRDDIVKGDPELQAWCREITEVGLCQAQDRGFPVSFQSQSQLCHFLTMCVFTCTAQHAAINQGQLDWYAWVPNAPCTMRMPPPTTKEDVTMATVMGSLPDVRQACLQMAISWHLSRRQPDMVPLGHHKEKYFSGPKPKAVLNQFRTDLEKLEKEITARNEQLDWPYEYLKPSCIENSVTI
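Purified human 12hLO (150 nM final) in 25 mM Hepes, 0.01% Triton X-100, pH 7.0 was preincubated 15 min at room temperature with compound. Then 40 uM arachidonic acid was added, 30 min. Hydroperoxide was read by Fe-XO absorbance ratio 573/405 nm.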
Starred values were filed as active, the others as inactive; u = inconclusive; x = no result shown; ! = not active in a repeat; [ ] = dose if it differs, or a comment. Shown is part of a subset that was picked to be rich in hits. Calls come from the whole dose curve; as a rule, active = well fitted curve in the direction sought with a large enough effect; inconclusive = small, poorly fitted or top-dose-only effect, or another doubt; inactive = no such curve, though single readings can be large; an effect the other way counts as inactive or inconclusive. Potency is the fitted concentration of half-maximal effect.

SMILES	VDR inhibitor	G9a block	GRP78 ERSR act	Sfp inh	12-LOX inh
CCOC(=O)C1=C(CBr)NC(=O)NC1C (stereo not given)	2%	28µM*	-4%	19%	-38%
O=S(=O)(NC1=NCN(Cc2cccnc2)CN1)c1ccc(Cl)cc1	x	x	x	x	16%
Cc1cc(-c2nc3ccncc3[nH]2)c(C)o1	x	x	x	x	49%[176 µM]
CCN(CC)S(=O)(=O)c1cc(C)c(C)c(N)c1	x	x	x	x	2%
Cc1ccc(NC(=O)c2cc(-c3ccco3)on2)cc1	-8%	1%[59 µM]	5%	11%	-5%
O=C(C1CC1)N1CCC(C(O)(c2ccccc2)c2ccccc2)CC1	11%	-21%[59 µM]	-5%	8%	-13%
COc1cccc(-c2cc(=O)c3cc(NC(=O)c4ccc(N(C)C)cc4)ccc3[nH]2)c1	-3%	32µM*	-4%	5%	x
O/N=C(/Cc1ccccc1)c1ccc(O)cc1O	x	x	x	x	-47%
CCc1ccc(-n2c(Cc3ccccc3)n[nH]c2=S)cc1	-18%	u	-4%	-4%	u
CCC(C)N(C(=O)CSc1nc2ccc(OC)cc2[nH]1)C1CCS(=O)(=O)C1 (stereo not given)	-6%	40µM*	-1%	x	-17%
CCOC(=O)c1c(C)oc2c1c(CN1CCN(CCO)CC1)c(O)c1ccccc12	u	1.4µM*	15%	u	u
CNC(=O)NC(=O)CN(C)Cc1ccsc1	x	x	x	x	-27%
Cc1c(Cl)cccc1Nc1nnc(SCC(=O)Nc2ccnn2C2CCCC2)s1	x	x	x	x	-6%
COc1ccc(-n2cnnc2SCC(=O)c2ccc(S(=O)(=O)N3CCOCC3)cc2)cc1	-2%	-93%	-4%	56µM*	-1%
Oc1ccccc1CN1CCC[C@H]1c1nc(-c2ccc(N3CCOCC3)nc2)no1	x	x	x	x	24%[176 µM]
COc1ccc(NC(=O)N2CCN(S(=O)(=O)c3cc4c(cc3Cl)NC(=O)C(C)O4)CC2)cc1 (stereo not given)	x	x	x	x	-15%
CC1=NOC(=O)/C1=C\c1ccc2c(c1)OCO2	89µM*	u	0%	-27%	u
C=CCOC(=O)COc1ccc2oc(=O)cc(-c3cc4cccc(OC)c4o3)c2c1	x	x	x	x	-20%
COc1ccc2c(c1)CCCC(Br)C2=O (stereo not given)	u	x	-3%	x	40µM*
CCOC(=O)Cc1csc(NC(=O)/C=C/c2ccc(Br)o2)n1	-6%	50µM*	-1%	u	-12%
C/C(=N/Nc1ccc(S(N)(=O)=O)cc1[N+](=O)[O-])c1ccccc1F	x	x	x	x	-27%
CC(C)c1ccc(N2C(=O)CC(Sc3ncn[nH]3)C2=O)cc1 (stereo not given)	19%	1.3µM*	1%	56µM*	u
FC(F)(F)c1cccc(N2CCN(C(=S)NC3CCCCC3)CC2)c1	-19%	8%	-2%	5%	50µM*
Oc1ccccc1CN1CCN(C(O)(c2ccccc2)c2ccccc2)CC1	u	35µM*	-1%	-8%	u
Fc1ccccc1OCCCCN1CCCCC1	-3%	50µM*	-5%	-16%	u
SMILES	VDR inhibitor	G9a block	GRP78 ERSR act	Sfp inh	12-LOX inh
CC(O)(c1ccccc1)c1nc(-c2csc3ccccc23)cs1 (stereo not given)	x	x	-3%	x	u
Cc1nnc(SCC(=O)c2c[nH]c(C(=O)N3CCCC3)c2)n1C1CC1	x	x	x	x	1%
O=C(O)c1cc(N=Nc2ccc(-c3ccc(N=Nc4ccc(O)c(C(=O)O)c4)cc3)cc2)ccc1O	13µM*	x	1%	u	x
CC(C)CN1CCC(N2CC(Oc3cccc(C(=O)N4CCCC4)c3)C2)CC1	x	x	x	x	30%
O=C(Cc1cccs1)N/N=C/C=C\c1ccco1	-26%	u	5%	7.9µM*	u
Oc1ccc(/C(Cc2ccccn2)=N\Nc2ccccc2)c(O)c1	3%	4µM*	-3%	-10%	u
CSc1ccc(CN(C)C(=O)c2ccc3c(c2)CCCC3)cc1	x	x	x	x	-10%
COc1cc([N+](=O)[O-])ccc1N1C(=O)C2C3C=CC(C4CC34)C2C1=O (stereo not given)	-1%	40µM*	0%	6%	-9%
COCCCNC1=C(C#N)C(=O)NC(c2cccc([N+](=O)[O-])c2)S1 (stereo not given)	x	x	4%	x	-18%
COC(=O)c1ccc(COC(=O)c2cc(-c3ccco3)nc3ccccc23)cc1	x	x	x	x	7.1µM*
CN(C)C(C(=O)NCc1cc(F)c(F)c(F)c1F)c1cccc(F)c1 (stereo not given)	x	x	x	x	23%
CN(C)c1ccc(CNC(=O)CCS(=O)(=O)c2ccc3c(c2)n(C)c(=O)c(=O)n3C)cc1	1%	18µM*	-3%	4%	x
CCOc1ccccc1Oc1c(C)oc2cc(OC(C)=O)ccc2c1=O	x	x	x	x	-1%
COc1cccc(CNC(=O)CSc2nnc(C)c3c(C)n(-c4ccccc4)nc23)c1	8%	u	-4%	x	-9%
COc1ccc(Cc2nc(-c3cccs3)no2)cc1OC	-12%	50µM*	0%	-1%	6%
Cc1ccc(NC(=O)CN(C)C(=O)C(C)OC(=O)c2ccccc2NCCO)cc1 (stereo not given)	10%	u	-2%	x	-2%
O=C1c2ccccc2NC2(CCCC2)N1O	-20%	35µM*	-5%	u	u
CCc1ccccc1NC(=O)Cn1c(N2CCN(c3ccccc3)CC2)nc(C)cc1=O	x	x	x	x	20%
O=C(N=Nc1c(O)[nH]c2ccc(Br)cc12)c1ccccc1-n1cccc1	-1%	25µM*	-7%	-5%	1%
COc1ccc(C2=NS(=O)(=O)N(C)C(C(=O)Nc3ccn(Cc4ccccc4C)n3)=C2)cc1	x	x	x	x	-7%
COc1ccc2nc(C)c(C(=O)NC3CCS(=O)(=O)C3)cc2c1 (stereo not given)	x	x	x	x	-48%
CCCNC(=O)C(NS(=O)(=O)c1ccc2c(c1)c(=O)n(C)c(=O)n2C)c1ccccc1 (stereo not given)	2%	40µM*	-6%	12%	4%
Cc1ccc(NC(=O)c2sc3ccccc3c2Cl)cc1	11%	-40%[59 µM]	3%	x	-1%
